Among all 69,000 compounds or so, about 8,600 (12%) showed an effect of 50% or more. The sample holds strong results, similar compounds and a random draw of the others, so the mix is not that of the screen.

The assay deals with Plasmodium berghei. The assay is described as follows: Screen against P. berghei liver stage (PbLuc), transformed with Luciferase, at 10uM. Type of assay: functional, HepG2. As to conditions: tested at 10 uM.
Take `Cc1nn(C)c2cnn(CCCNS(=O)(=O)Cc3ccccc3)c12`: the INHIBITION is reported as 41.6%.
Regarding `Cc1nc(-c2ccc(Cl)cc2)n(CC(=O)NC(C)C)c(=O)c1CCO`, the INHIBITION is recorded as 61.4%.
In the case of `COc1ccc2c(OCC(=O)NC(C)(C)C)ccnc2c1`, the INHIBITION was 29.6%.
Under `CCC(Nc1nc(C(C)C)nc2c1cnn2C)c1ccncc1` (stereo unspecified) stands 48%.
Regarding `C[C@H]1CN(C(=O)c2ccoc2)C[C@@]12CCN(CCN(C)C)C2=O`, the INHIBITION was found to be -80%.
With `Cc1c(NC(=O)NCCO)cccc1OC1CCCC1`, the INHIBITION is -2.27%.
With `Cn1ccc2c(C(=O)N3CCCC(c4nnc[nH]4)C3)cccc21` (stereo unspecified), the INHIBITION was -66.9%.
The same measure for `O=C(CC(F)(F)F)N1C[C@@H]2CC[C@H]1CN(Cc1ccccc1)C2`: -8.47%.
The same measure for `CC(C)(C)c1ncc(C(=O)NCCNC(=O)c2ccc(O)cc2)s1`: 29.2%; for `Cc1ncc(-c2ccnc(SCCN)n2)c(-c2ccco2)n1`: 42.6%; for `O=C(c1ccccn1)N1CCCN(Cc2nnc(C3CC3)o2)CC1`: -57.4%.
With `O=C(c1cccc(F)c1F)N1CCn2c(nnc2C(F)(F)F)C1`, the INHIBITION is on record as 34.6%.
The same measure for `Cc1n[nH]c(C)c1-c1c(C#N)c(N)nc2c1CCc1[nH]ccc1-2`: 39.7%; for `O=C(c1cnc2c(c1)CCC2)N1CCCC(CO)(CC2CC2)C1` (stereo unspecified): 68.4%; for `CCC(C)CN1CCC(n2cc(C3CCCCC3)nn2)CC1` (stereo unspecified): 77.6%.
The same measure for `CN1CCN(C2COC3(CCN(Cc4ccc(F)cc4)CC3)C2)CC1` (stereo unspecified): 54.4%; for `Cn1ncc2c1NC(=O)CC2c1cc(Cl)ccc1F` (stereo unspecified): 8.49%.
Regarding `Cc1ncsc1C(=O)N1CCCC(CO)(CC2CC2)C1` (stereo unspecified), the INHIBITION stood at 29.4%.
Take `CCCNC(=O)NC(C)c1ccccn1` (stereo unspecified): the INHIBITION came out at 21.2%.
Turning to `Cc1ccc(C(=O)Nc2ccc(OC3CCN(C)CC3)cc2)c(C)c1`, the INHIBITION was 47%.
The same measure for `CSCC[C@@H]1CN2CCC[C@H]2CN1Cc1coc2ccc(C)cc2c1=O`: 40.09%; for `COCCOCC(=O)Nc1ccc(F)cc1C`: 55.4%.
In the case of `COc1ccc(C2=CCN(C(=O)C3CCC3)CC2)cc1`, the INHIBITION was -6.44%.
Under `COc1ccc(Oc2ccc(C(F)(F)F)cn2)cc1CN1CCCC1` stands 63.7%.
As for `Cc1nc(C)n(CC2CCCCN2CCc2ccncc2)n1` (stereo unspecified), the INHIBITION is reported as 4%.
Take `Cc1ccc(CNC(=O)CN2C=Nc3ccccc3S2(=O)=O)s1`: the INHIBITION was 22.3%.
Take `CC(C)(C)c1cc(C(=O)N2CCC(c3cnccn3)CC2)[nH]n1`: the INHIBITION is recorded as 29.9%.
`COc1ccc(CNCCc2cc(F)cc3c2OCOC3)c(OC)c1`: the INHIBITION is 30%.
As for `Cn1cnc2c1CCN(Cc1nc(-c3ccco3)no1)C2`, the INHIBITION is listed as 45.1%.
The same measure for `CC(C)c1nc2n(n1)CC(NCc1ncc(C(C)(C)C)o1)CC2` (stereo unspecified): -33.9%.
Under `CCCc1cc(NC2CCc3nc(C)nn3C2)n2ncnc2n1` (stereo unspecified) stands -2.23%; under `Cc1cc(CN2CCN(CC(O)c3ccccc3)CC2)no1` (stereo unspecified), 36.4%; under `CC(NCc1cnc(C2CCC2)s1)c1ccc(-n2cncn2)cc1` (stereo unspecified), 61.4%.
The same measure for `CNc1ncc(C(=O)N2CCCC(CO)(CCCOC)C2)cn1` (stereo unspecified): 31.3%; for `CS(=O)(=O)N1CCCC(Cc2ccnc(Nc3ccccn3)c2)C1` (stereo unspecified): 12.7%; for `Clc1cccc(C(CNCc2ccccn2)N2CCOCC2)c1` (stereo unspecified): 53.9%.
For `CC(=O)N1CCC(C(=O)N2CCCC(Cc3ccccn3)C2)CC1` (stereo unspecified), the INHIBITION is listed as -6.92%.
The same measure for `CN(C)c1ncccc1CNC(=O)N1CCCC1CN1CCCCC1` (stereo unspecified): 11.6%; for `Cc1ccc(-c2ncc(CNc3cnccc3CO)s2)o1`: 11.1%; for `CCn1cc(CN2CCCN(C(=O)c3ccoc3)CC2)cn1`: 41.2%.
Take `CCC[C@@H]1CN(Cc2c[nH]nc2-c2ccc(F)cc2)C[C@H]1NS(C)(=O)=O`: the INHIBITION came out at 27.4%.
Under `O=C(CSc1ccc(Br)cc1)NS(=O)(=O)c1ccc2c(c1)OCCO2` stands 30.55%; under `Cc1n[nH]c(CCC(=O)N2CCOC(Cc3ccc(F)cc3)C2)c1C` (stereo unspecified), 55.4%.
The same measure for `CN(CC(=O)N1CC(C)(C)[C@](O)(C2CC2)C1)Cc1cccnc1`: -3.94%.
For the compound `COCC(=O)NCC1(COc2cnccn2)C[C@@H](O)[C@@H](O)C1` (stereo partly specified), the INHIBITION was 7.31%.
The same measure for `CCn1cnnc1C1CCN(C(=O)c2cc(C)n(CC)c2C)CC1`: -10.6%; for `CC(C)OCCCN(Cc1ccncc1)Cc1cccc(F)c1F`: -12.9%.
The same measure for `Cc1nc2cc(=O)[nH]n2c(C)c1CC(=O)Nc1cnn(C)c1`: 15%.
Consider `CN(C)CCN1CCN(C(=O)c2ccn(C)c(=O)c2)CC1`, for which the INHIBITION is listed as -7.31%.
Under `c1cncc(N2CCO[C@H]3CN(CC4CCOC4)C[C@H]32)c1` (stereo partly specified) stands 62%; under `CCOCCN1C[C@H](c2cccc(OC)c2)[C@@H](N)C1`, 39.9%.
Under `Cc1cc(C)n(-c2ccc(C(C)NS(=O)(=O)CCCS(C)(=O)=O)cc2)n1` (stereo unspecified) stands 47.4%.
Under `CN(CC(=O)Nc1cc(-c2cc(Cl)cc(Cl)c2)[nH]n1)S(C)(=O)=O` stands -51.9%; under `NC(=O)c1cccc(CCNCc2cnc(C3CCC3)s2)c1`, 82.5%.
Take `COc1ccccc1OCCNc1snc(Cl)c1C#N`: the INHIBITION was 68.1%.
As for `CCN(C(=O)c1nc2c(s1)CCCN2C(C)=O)C(C)C`, the INHIBITION is listed as 5.68%.
Under `CC1(C2CCN(CC(N)=O)CC2)CN(Cc2ccccc2)C(=O)CO1` (stereo unspecified) stands 0.301%.
The same measure for `CCc1ccccc1Nc1noc2c1CN(C(=O)c1ccn(C)n1)CC2`: -3.35%; for `COc1cccc(CN(C)S(=O)(=O)N2CCOCC2)c1`: 34.7%.
The same measure for `COC(=O)c1ncccc1N1CCCC1`: -0.71%; for `Cc1cc(CNC(=O)Cc2cccs2)ccc1S(C)(=O)=O`: -3.68%.
Take `CSCC(=O)N1CCc2c(cnc(C)c2-c2noc(-c3cscn3)n2)C1`: the INHIBITION came to 16.7%.
Take `Cn1nc(C#N)c2c1CN(C(=O)c1cccnc1)CCC2`: the INHIBITION is on record as 9.3%.
The same measure for `CC(O)(CNS(=O)(=O)Cc1ccon1)c1ccsc1` (stereo unspecified): 1.98%; for `O=c1c(NCCNCCO)c(N2CCN(c3ccccc3)CC2)c1=O`: 55.5%.
As for `CCc1cnc(N2CCc3cc(C(=O)NC)c(N(C)C)nc3CC2)nc1`, the INHIBITION was 81%.
The same measure for `O=C(NCc1cncc2c1CCN(C1CCOCC1)C2)c1ccco1`: 61.3%; for `COc1ccccc1-c1nc(C(=O)N(C)C)n2ccncc12`: 30.8%; for `c1ccc(-c2nnc(CN3C[C@H]4CC[C@@H](C3)N(CC3CCC3)C4)o2)cc1`: 46.6%.
Consider `CNC(=O)CCc1cc(C)nc(C2CCCCN2)n1` (stereo unspecified), for which the INHIBITION is 26.3%.
Consider `COc1ccc(CNC(=O)NC2CCN(C)CC2)c(C(F)(F)F)c1`, for which the INHIBITION is 33.8%.
For the compound `Cc1occc1C(=O)N1Cc2nccn2CC(CN2CCOCC2)C1` (stereo unspecified), the INHIBITION stood at 5.89%.
Under `COc1cccc(CN2CC(O)CN(C(=O)C3CCC3)CC2=O)c1OC` (stereo unspecified) stands 49.5%.
The same measure for `O=c1[nH]nc2c(N3CCC(NC4CCOCC4)CC3)nccn12`: 33.3%.
Regarding `CC(C)(C(=O)O)S(=O)(=O)c1ccc(Br)cc1`, the INHIBITION came to 4.82%.
As for `CCn1nc(C)c2nc(C)nc(NCCc3ccccc3)c21`, the INHIBITION stood at 46.4%.

(Values after ChEMBL document CHEMBL4513216, “Probing the Open Global Health Chemical Diversity Library for Multistage-Active Starting Points for Next-Generation Antimalarials” (ACS Infect Dis, 2020).)
